Bioassay records: PubChem BioAssay, The Scripps Research Institute Molecular Screening Center
This is a sample that favours compounds with a hit; in the whole collection about 3.4% have one here.
ADAM17 inh: inhibitors of human ADAM17; AID 720648; recombinant ADAM17, EDANS/DABCYL FRET peptide cleavage; P78536; inhibition, % at 6.95 µM; actives 0.83% (n = 370,000);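 active means inhibition above the mean of compounds lying between control limits plus 3 SD, set per campaign, cut at about 8.5% in these data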;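 further: 0% = DMSO-only wells as the low control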
PLCb3 inh: PLC-beta3 (human) inhibition, primary screen. Q01970. Purified PLC-beta3, fluorogenic substrate, fluorescence. inhibition, % at 12.2 µM. actives 0.18% (n = 370,000);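 further: 0% = median of compound wells on plate and 100% = full blocker control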
ADAM10 inh: inhibitors of human ADAM10. O14672. recombinant ADAM10, EDANS/DABCYL FRET peptide cleavage, 3 h. inhibition, % at 7 µM. actives 0.62% (n = 370,000). AID 720582;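 active means inhibition above a per-campaign cutoff equal to the mean of compounds falling between control-based bounds plus 3 SD, cut at about 20% in these data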;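 further: 0% = DMSO wells while the 100% control is not disclosed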
sPLA2-III inh: Inhibits HGIII-sPLA2 liposome hydrolysis, primary screen. QFRET BODIPY PC-A2 liposome hydrolysis, fluorescence. inhibition, % at 12.2 µM. actives 0.56% (n = 370,000);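 active means inhibition above mean plus 3 SD of compounds lying within the high and low control bounds, cut at about 19% in these data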;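 further: 0% = median of test compound wells and 100% = no enzyme DMSO wells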
PLC-gamma1 inh: inhibitors of human phospholipase C gamma1 | P19174 | purified PLC-gamma1, fluorogenic substrate, fluorescence | inhibition, % at 12.2 µM | actives 0.84% (n = 370,000); in the data active means inhibition above about 9.5%
KLK7 zymogen act: activators of human kallikrein-7 zymogen; P49862; actives 0.9% (n = 370,000); AID 652039; purified proKLK7, EDANS-DABCYL substrate fluorescence; 100% is mature enzyme control, 0% vehicle; activation, % at 7 µM;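 active means activation above the mean of all tested compounds plus 3 SD, computed per campaign excluding outliers beyond control limits, cut at about 13% in these data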
PLCgamma1 ctr: PLC-gamma1 inhibition, counter-screen for PLC-beta3 hits. inhibition, % at 12.3 µM. actives 3.1% (n = 3,300). purified PLC-gamma1, fluorogenic substrate, fluorescence. shares compounds with PLC-gamma1 inh. AID 743258; in the data active means inhibition above about 9.5%
PLCb3 confirm: human PLC-beta3 inhibition, confirmation; shares compounds with PLC-gamma1 inh; purified PLC-beta3, fluorogenic substrate fluorescence; inhibition, % at 12.3 µM; actives 1% (n = 3,300); AID 743261
* = called active by the depositor; i = inactive; · = not tested or not shown. Unless noted, no stated cut-off is given here; in the data, active means inhibition above about 11%; inactive means the rest.

SMILES	ADAM17 inh	PLCb3 inh	ADAM10 inh	sPLA2-III inh	PLC-gamma1 inh	KLK7 zymogen act	PLCgamma1 ctr	PLCb3 confirm
CC(C)C(=O)N[C@H]1[C@H](O)CCC[C@]12C(=O)N(Cc1ccccc1)c1ccccc12	-5	1	-1	1	1	0	·	·
CCC1(CC)NC(=O)N(CC(=O)OCC(=O)Nc2sccc2C#N)C1=O	1	-3	-6	-3	3	0	·	·
COc1ccc(S(=O)(=O)CCC(=O)NCCc2cccc(C)c2)cc1	-4	-3	-7	6	9.7*	0	-2	0
CCN(CC)S(=O)(=O)c1cccc(-c2nnc(SCC(N)=O)n2CCc2ccccc2)c1	8	7	9	14	12*	1	7	4
Cc1c(C(=O)N2CCCCC2)nnn1-c1nonc1N	-3	2	4	-2	19*	1	-7	-3
S=C(NCCN1CCCCC1)Nc1ccc(Br)cc1	-1	1	13	18	6	0	·	·
COc1ccc(-n2nc3c(c2NC(=O)COc2ccccc2F)CS(=O)(=O)C3)cc1	-2	-3	-2	0	-2	0	·	·
O=C(Nc1ccc(Cl)cc1)c1cccc(NC2=NC3CS(=O)(=O)CC3S2)c1 (centres undefined)	5	4	12	0	12*	0	-5	-5
Cc1ccc(NC(=O)CN(C)C(=O)c2ccc(S(=O)(=O)N(C)c3ccccc3)cc2)cc1	5	-2	2	2	11*	-1	-2	0
C=CCn1c(C2CC2)n[nH]c1=S	-4	0	-9	13	2	0	·	·
COC(=O)C1(F)C(=O)NC(=O)NC1OC (centres undefined)	3	7	8	-1	4	1	·	·
O=C(COC(=O)CCC(=O)c1cccs1)NCc1ccccc1	-1	-2	-1	-2	-1	-1	·	·
CC(=O)Nc1ccc(SCC(=O)N(C)CC(=O)Nc2ccccc2Cl)cc1	0	-3	-4	1	0	0	·	·
Cc1ccc(-n2c(=O)c(C#N)cc3c(=O)n4ccccc4nc32)cc1	-232	-100	i	-1	-88	6	·	·
O=S(=O)(c1cc(O)ccc1O)c1cccc2c(S(=O)(=O)c3cc(O)ccc3O)cccc12	4	6	15	-18	10*	1	8	9
COc1ccc(CCNC(=O)CCNS(=O)(=O)c2cccc3nsnc23)cc1OC	0	2	0	5	11*	1	-4	-4
CC(/C=C/C(=O)c1ccc(C)cc1)=C\c1ccccc1	5	8	10	0	10*	-1	-2	-3
Cc1ccc(SCC(=O)NCc2ccccc2)cc1	-3	-6	6	4	1	1	·	·
CC(=O)c1ccc(NC(=S)NC(NC(=O)c2ccco2)C(Cl)(Cl)Cl)cc1 (centres undefined)	3	12*	9	-37	8	1	3	-1
CCOc1ccc(N(CC(=O)NCc2ccco2)C(=O)CCC(=O)Nc2nccs2)cc1	1	-7	5	-7	2	1	·	·
O=C(Nc1ccc2c(c1)OCO2)c1ccc2sc([C@H]3C[C@H](O)[C@@H](CO)O3)nc2c1	-7	4	-15	2	4	0	·	·
CC(C)Cc1cc(C(=O)Nc2cc(C(F)(F)F)ccc2Cl)no1	3	3	-3	7	12*	0	-6	-4
CCN(CC(=O)Nc1ccccc1C(F)(F)F)C(=O)c1oc2c(Cl)cccc2c1C	7	6	1	11	13*	0	4	-1
CCCCc1c(-c2ccccc2OC)ncn1Cc1ccc(F)c(F)c1	0	-2	2	-9	0	0	·	·
CCN(CC)S(=O)(=O)c1ccc(NCC2COc3ccccc3O2)c([N+](=O)[O-])c1 (centres undefined)	8	-2	16	1	12*	0	0	4
SMILES	ADAM17 inh	PLCb3 inh	ADAM10 inh	sPLA2-III inh	PLC-gamma1 inh	KLK7 zymogen act	PLCgamma1 ctr	PLCb3 confirm
Cc1cc(C)nc(NCC(O)COc2ccccc2C)n1 (centres undefined)	-1	9	-2	-2	12*	0	-4	-2
O=C1CSC(c2cccs2)N1c1nncs1 (centres undefined)	-3	3	0	1	1	1	·	·
Cc1csc(NC(=O)COc2ccc3c(c2)CCC3)n1	0	-2	4	-5	3	1	·	·
C[C@H](O)[C@H](O)[C@H]1CNc2nc(N)[nH]c(=O)c2N1	i	i	i	-3	-443	0	·	·
CCCCn1c(=O)n(CC(=O)Nc2ccc(OC)c(Cl)c2)c(=O)c2c1nc(CO)n2CCC	-3	6	-12	-15	9.7*	0	13*	7
COC[C@H]1CCCN1c1ccc2c(c1)O[C@@H](COCc1ccccc1)CN([C@H](C)c1ccccc1)S2(=O)=O	-2	-4	-13	11	10*	0	-3	-2
O=C(COC(=O)c1ccco1)NCc1ccc2c(c1)OCO2	-9	-7	-5	1	-2	0	·	·
CSC(=O)NC(=O)NC(=O)c1ccc([N+](=O)[O-])cc1	0	-3	6	6	4	0	·	·
CCCCCCCCN1C(=O)[C@@H](CC(=O)NCc2cccc(C(F)(F)F)c2)C[C@@]2(C(=O)OC)C1=C[C@H](C(C)(C)C)O[C@@H]2C	-4	-1	-7	9	-1	0	·	·
Cc1cc(NC(=O)CCCC(=O)O)nc(C)n1	5	5	-2	2	10*	0	-2	-1
C/C(=N/NC(=O)c1ccccc1)c1ccc(NC(=O)C(F)(F)F)cc1	5	11*	14	7	8	-1	-4	-1
CC(C)COC(=O)Nc1ccc(C(=O)O)cc1	1	13*	4	5	3	1	4	5
O=C(CN1CCC(n2nnc3cc(C(F)(F)F)ccc32)CC1)N1CCc2ccccc21	5	7	12	8	13*	0	-6	-2
Cc1ccccc1CN1CCN(CC(=O)NCCCN2CCN(c3ccc(F)cc3)CC2)C1=O	4	13*	11	-3	9.6*	0	-2	-3
C[N+]1([O-])[C@@H]2Cc3cc4c(cc3[C@@H]1Cc1cc3c(cc12)OCO3)OCO4 (some centres undefined)	8	12*	4	12	1	0	-2	-4
